Source: PubChem
The list is not random: actives were taken first. Their share in the collection is about 2.3%.
USP1-UAF1 inh = inhibitors of human USP1/UAF1 deubiquitinase. Potency, µM (series often up to 57.1 µM), for the others: at the top dose activity change, negative = inhibition, usual class: inhibitors. AID 743255. recombinant USP1/UAF1, Ub-Rhodamine cleavage fluorescence. hit rate 0.23% among 390,000. O94782; also: potency is read from the fitted curve at half-maximal effect; nearly all actives have a fitted effect of over 60% in size
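Step one: compound is pinned into 1nM USP1/UAF1 in HEPES pH 7.8 buffer with TCEP. Step two: 15 min room-temperature incubation. Step three: Ub-Rho (150nM final) starts cleavage, tracked by fluorescence over six one-minute reads.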
Tau fibril ThT = inhibitors of human tau fibril formation, thioflavin T binding. recombinant tau K18 P301L, heparin-induced fibrillization, ThT fluorescence. Potency, µM (titrated, usually from 57.4 µM), for inactives: top-dose activity, negative = inhibition, usual class: inhibitors. hit rate 2.1% among 270,000. AID 1460; also: potency is read from the fitted curve at half-maximal effect; nearly all actives have a fitted effect of over 55% in size
Target sequence (P10636 561-689 P618L limits assumed): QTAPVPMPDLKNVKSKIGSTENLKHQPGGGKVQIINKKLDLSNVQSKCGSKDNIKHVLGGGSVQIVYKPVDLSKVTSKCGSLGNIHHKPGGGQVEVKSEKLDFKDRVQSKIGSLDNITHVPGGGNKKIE
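Tau K18 P301L fragment (15 uM unlabeled plus 0.24 uM Alexa 594-labeled) in 100 mM sodium acetate pH 7 with compound, fibrillization induced by 20 uM heparin for 6 hr at 37 C. Thioflavin T (30 uM) added, fluorescence read after 1 hr (ex 450, em 510 nm).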
Tau fluor cs = counter-screen for tau fibril formation inhibitors; AID 1463; Potency, µM (titrated, usually from 57.7 µM), inactives show at the highest dose activity change, negative = decrease; tau K18 P301L (four-repeat tau fragment) Alexa594 fluorescence, heparin fibrillization; hit rate 0.93% among 280,000; also: potency is read from the fitted curve at half-maximal effect; nearly all actives have a fitted effect of over 55% in size
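Human K18 P301L tau (15 uM unlabeled plus 0.24 uM Alexa 594-labeled, final) in 100 mM sodium acetate pH 7 was mixed with compound and 20 uM heparin and incubated 6 hr at 37 C.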
Tau FP inhib = blocks human tau fibril formation measured by polarization | P10636 | K18 P301L tau heparin fibrillization, Alexa594 FP, 6 h | Potency, µM (titrated, usually from 57.7 µM), without a hit: at the highest dose activity, negative = inhibition, usual class: inhibitors | hit rate 0.39% among 280,000 | AID 1468; also: potency is read from the fitted curve at half-maximal effect; nearly all actives have a fitted effect of over 55% in size
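FP of Alexa 594-tau after heparin (20 uM) induction. Substrate: human K18 P301L, 15 uM unlabeled, 0.24 uM labeled. Buffer 100 mM sodium acetate pH 7. 6 hr, 37 C.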
FBPA coupling cs = counter-screen for Giardia aldolase inhibitors: coupling enzyme system | coupling enzyme system counterscreen, AmpLite Red fluorescence | hit rate 0.67% among 290,000 | AID 2472 | activity change, negative = inhibition, % at 58.2 µM, hits read low; in the data active = activity change below about -30%
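Coupling enzymes only (glyceraldehyde-3-phosphate) + compound, at 57.5 uM final, 10 min RT; add substrate/coupling/AmpLite Red mix, 20 min RT; fluorescence ex 525/em 598 nm. Actives flag coupling-system interference.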
Numbers without * were called inactive; u = inconclusive; x = not tested or not shown; ! = not active in a repeat; [ ] = remark or other dose. Unless noted, calls follow the shape of the dose curve; as a rule, active = well fitted curve in the direction sought with a large enough effect; inconclusive = small, poorly fitted or top-dose-only effect, or another doubt; inactive = no such curve, though single readings can be large; an effect the other way counts as inactive or inconclusive. % is scaled to controls: 0 for no effect and ±100 for the full control effect.

SMILES | USP1-UAF1 inh | Tau fibril ThT | Tau fluor cs | Tau FP inhib | FBPA coupling cs
Cc1ccc(-n2nc(C)c3c2OC(N)=C(C#N)C3c2ccco2)cc1 (stereo not drawn) | -17% | 25µM* | u | -11% | -7
CCN(CC)CCNC(=O)C(=O)NCC(c1cccnc1)N1CCN(c2ccc(F)cc2)CC1 (stereo not drawn) | -19% | -16% | -6% | 11% | x
CN(C(=O)CSc1nc2ccccc2n1CC(=O)N(C)c1ccc(F)cc1)c1ccccc1 | -10% | 9% | 2% | -2% | x
Cc1ccc(SCc2nc(-c3ccc(C(=O)NCc4ccc(Cl)cc4)cc3)oc2C)cc1 | -12% | 7% | 10% | -14% | x
Cc1cc(N2CCC(C)CC2)nc2ccc(NC(=O)CCC(=O)N3CCN(c4ccccc4F)CC3)cc12 | -22% | u | u | 13% | x
Cc1c(C(=O)O)nn(-c2ccccc2)c(=O)c1C#N | -19% | -2% | 5% | 9% | -2
COC(=O)/C=c1\sc2ncnn2c1=O | -17% | 16µM* | -14% | 14µM* | -2
CC1=Nc2ccccc2/C1=C\c1nc(-c2ccccc2)oc1O | u | 5µM* | 7.9µM*[quencher] | u | -10
CCC(=O)NC1=C(Cl)C(=O)C(NC(=O)CC)=C(Cl)C1=O | 32µM* | 2µM* | u | 3.5µM* | -90*
COC(=O)c1ccc(C2Nc3ccc(/C(C)=N/NC(=O)C(OC)c4ccccc4)cc3C3C=CCC32)cc1 (stereo not drawn) | -10% | u | -24% | -6% | x
O=C(NCc1ccc(Cl)cc1)C1CCN(c2nn3cc(-c4ccc(F)cc4)nc3s2)CC1 | -34% | u | -1% | u | x
COc1ccccc1CNC(=O)c1cnc2sc(N3CCOCC3)nn2c1=O | 6% | 5% | 11% | 1% | x
COc1ccc(-n2nc(C(=O)c3cccs3)cc(-c3nc4ccccc4[nH]3)c2=N)cc1 | -7% | 4µM* | u | -3% | 4
CN(CCCNC(=O)c1cc2c(=O)n(C)c3ccccc3c2s1)Cc1ccccc1 | 3% | -13% | -10% | -4% | x
Cc1ccc2c(CN3CCCCC3)cc(=O)oc2c1C | -12% | x | x | x | 4
NC(=O)c1sc2nc3c(c(-c4ccco4)c2c1N)CCCC3 | -15% | u | -17% | 10% | 5
O=C(NCc1ccc2[nH]c3c(c2c1)CCCC3)c1ccc(S(=O)(=O)N2CCCCC2)cc1 | -5% | -6% | u | u | 0
O=C(Nc1ccc2nc(SCCOc3ccccc3Cl)sc2c1)c1ccc2c(c1)OCO2 | 0% | u | u | u | x
O=C1Nc2ccc(I)cc2/C1=C/c1cc(Br)c(O)c(Br)c1 | x | 4µM* | 14µM*![quencher] | u | -7
C=C(C)COc1ccc(-c2n[nH]c(C)c2-c2ccc(OC)c(OC)c2)c(O)c1 | -7% | -9% | 14µM*[quencher] | -10% | -11
CCCn1nc(NC(=O)c2cccc(Cl)c2)c2cc3cccc(C)c3nc21 | -9% | 2% | -12% | -17% | x
COc1ccc2nc(NC(=O)c3cc(=O)c4ccccc4o3)sc2c1 | u | 0.89µM* | -22% | -9% | x
COc1cc([N+](=O)[O-])cc(/C=N/NC(=O)C(C)Nc2ccccc2C)c1O (stereo not drawn) | -10% | u | -17% | 2% | -1
COc1ccc(Nc2nc(-c3ccccc3)nc3ccccc23)c(OC)c1 | -19% | u | 25µM*[quencher] | 8% | -3
CC(/C=C/c1ccc(Cl)o1)=C\C(=O)O | -4% | u | -14% | u | 3
SMILES | USP1-UAF1 inh | Tau fibril ThT | Tau fluor cs | Tau FP inhib | FBPA coupling cs
Cc1ccc(Cn2c(SCC(=O)C(C)(C)C)nc3ccsc3c2=O)cc1 | -2% | 0% | -15% | -7% | x
FC(F)Oc1ccc(-c2csc(NNC3=NCCCCC3)n2)cc1 | -2% | 28µM* | -29% | u | -4
COc1ccccc1NC(=O)CN1CCCN(S(=O)(=O)c2ccc(Br)cc2)CC1 | -25% | -18% | -24% | 0% | x
Cc1ccc(O)c(NC(=O)c2noc3c2CCCCC3)c1 | u | -11% | 25µM*[quencher] | u | -2
CC(=O)Nc1c(S(=O)(=O)c2ccccc2)c2nc3ccccc3nc2n1Cc1ccccc1 | -22% | u | u | -6% | 0
O=C(/C=C/Nc1ccc(Nc2ccccc2)cc1)c1cccs1 | -11% | 1.3µM* | 7.9µM*[quencher] | u | 0
CCC(C(=O)Nc1ccc(C(C)=O)cc1)n1cnc2nc3c(cc2c1=O)CCCC3 (stereo not drawn) | -10% | 5% | -4% | 0% | x
CN=c1scc(-c2ccc([N+](=O)[O-])cc2)n1/N=C/c1ccco1 | -14% | 3.5µM* | -29% | -6% | -1
Cn1cc([N+](=O)[O-])c(C(=O)Nc2ccc(-c3nc4ccccc4[nH]3)cc2)n1 | -15% | u | -10% | 10% | 3
CCOc1ccc(NC(=O)C2CCC(CNS(=O)(=O)c3ccc(Br)s3)CC2)cc1 (stereo not drawn) | -5% | -11% | -11% | u | x
COc1ccc(/C=C2/SC(=S)N(NS(=O)(=O)c3ccccc3)C2=O)cc1 | -14% | x | x | x | 4
CCOc1ccc(C(=O)N/N=C(/C)C2C(=O)c3ccccc3C2=O)cc1 | -6% | 1.8µM* | -20% | 1% | 0
CN(C)c1ccc(NC(=O)CSCc2nc3c(nnn3Cc3ccc(F)cc3)c(=O)[nH]2)cc1 | -3% | u | -15% | 0% | -36*
c1ccc2oc(C3=NNC(=NC4CC4)SC3)cc2c1 | -25% | 14µM* | -23% | -7% | 1
O=C(/C=C/c1ccc(-c2ccccc2[N+](=O)[O-])o1)c1ccc(Br)cc1 | -19% | 7.9µM* | u | -5% | -14
Cc1nnc(Sc2cc(NCCO)c([N+](=O)[O-])c3nonc23)s1 | -26% | 7.9µM* | u | u | -22
CCOC(=O)c1c(C)n(C)c2cc([N+](=O)[O-])c(O)c([N+](=O)[O-])c12 | -16% | 8.9µM* | -22% | -7% | 1
Cc1ccc(S(=O)(=O)N2CCCCC2C(=O)N2CCN(c3ccccc3F)CC2)cc1 (stereo not drawn) | -15% | -14% | -13% | 3% | -2
Cc1cccc(NC(=O)N2CC=C(c3c[nH]c4ccccc34)CC2)c1C | u | u | 25µM*[quencher] | 3% | x
COc1ccc(C2C(=O)N(C3CCCCCC3)CC(=O)N2CCc2ccc(OC)c(OC)c2)cc1 (stereo not drawn) | -1% | 13% | 7% | 5% | x
O=C1c2cccc([N+](=O)[O-])c2C(=O)N1CCO | -2% | -5% | -5% | -3% | 2
